# HT1080NT lethal – kills 2HG-producing HT-1080-NT fibrosarcoma cells; HT-1080-NT fibrosarcoma viability, CellTiter-Glo ATP luminescence, 48 h; Potency, µM (top dose mostly 46.1 µM), without a hit: at the top dose activity, negative = less viability, most hits filed as cytotoxic; actives 1.6% (n = 360,000); AID 686970;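 note: NT is the 2HG producing partner of a matched IDH1 knockdown line; 0% = DMSO-treated cells and -100% = media-only wells without cells; nearly all actives have a fitted effect of over 55% in size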
#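 Viability of the 2HG-overproducing fibrosarcoma line after 48 hours of compound exposure at 37 degrees C was determined by luminescence with CellTiter-Glo, and concentration-effect curves were then fitted and categorized.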
# KB-V1 cytotox – KB-V1 MDR subline cytotoxicity. KB-V1 MDR cells viability, CellTiter-Glo, 72 h. Potency, µM (series often up to 46.1 µM), actives largely listed as cytotoxic. actives 3.4% (n = 400,000). AID 1347076; note: % is set by controls: 0 for no effect and ±100 for the full control effect; nearly all actives have a fitted effect of over 60% in size
#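 Cytotoxicity via CellTiter-Glo luminescence after 72 h compound exposure at 37 degrees C. Cells: drug-selected KB-V1 line, DMEM phenol-red free plus 10% FBS. Compounds tested at multiple concentrations; normalized data fitted to concentration-effect curves.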
# HT1080 IDH1KD tx – kills HT-1080 cells with IDH1 knockdown. HT-1080 IDH1 knockdown viability, ATP luminescence, 48 h. Potency, µM (titrated, usually from 46.1 µM), for the others: top-dose activity, negative = toxicity, most hits filed as cytotoxic. actives 2% (n = 360,000);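 note: 0% = DMSO wells and -100% = cell-free medium wells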
#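 Viability of IDH1-knockdown HT-1080 fibrosarcoma cells was assessed by CellTiter-Glo after 48 h at 37 °C with titrated compound; concentration-effect curves were classified by fit quality and response size.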
# SW480 rerep – inducers of DNA re-replication in SW480 colon cancer cells. SW480 DNA re-replication, Hoechst DNA content imaging, 48 h. Potency, µM (titrated, usually from 46.1 µM), for inactives: at the highest dose re-replication activation, actives largely listed as activators. actives 1.8% (n = 340,000); note: % of control where 0% means no effect; nearly all actives have a fitted effect of over 55% in size
#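 250 cells/well; 23 nL cpd via pin tool; 48 hr, 37 C, 5% CO2; Hoechst 40 min; imager read of total nuclear intensity, ex 405/em 500-530 nm.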
# KB-3-1 cytotox – kills parental KB-3-1 adenocarcinoma cells. KB-3-1 viability, CellTiter-Glo ATP luminescence, 72 h. Potency, µM (doses to about 46.1 µM), usual class: cytotoxic. actives 1.4% (n = 400,000). AID 1347075; note: % is set by controls: 0 for no effect and ±100 for the full control effect; nearly all actives have a fitted effect of over 60% in size
#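 Cytotoxicity measured as CellTiter-Glo luminescence after 72 h at 37 C. Compound titrations were pinned onto drug-naive KB-3-1 parental adenocarcinoma cells grown in DMEM with 10% FBS, and normalized data fitted to concentration-response curves.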
# MCF10A rereplic – induces DNA re-replication in MCF 10a normal breast cells. MCF 10A DNA re-replication, Hoechst nuclear intensity, 48 h. actives 2.9% (n = 350,000). AID 624296. Potency, µM (doses to about 46.1 µM), without a hit: at the top dose activity, positive = re-replication, most hits filed as activators; note: % of control where 0% means no effect; nearly all actives have a fitted effect of over 50% in size
# * = called active by the depositor; i = inactive; ? = inconclusive; / = no result given; [ ] = remark or other dose. Most compounds without a hit are left out; they make up all but 7.9% or so of the library. Calls come from the whole dose curve; as a rule, active = well fitted curve in the direction sought with a large enough effect; inconclusive = small, poorly fitted or top-dose-only effect, or another doubt; inactive = no such curve, though single readings can be large; an effect the other way counts as inactive or inconclusive. Potency is the fitted concentration of half-maximal effect.
SMILES,HT1080NT lethal,KB-V1 cytotox,HT1080 IDH1KD tx,SW480 rerep,KB-3-1 cytotox,MCF10A rereplic
Cc1ccc(C(=O)OCC(=O)NC2CCCCC2)cc1S(=O)(=O)N1CCCCC1,-6%,i,3%,30%,i,?
CCCCN(CCCC)C(=O)c1cc(Cl)ccc1[N+](=O)[O-],-6%,23µM*,-6%,?,i,13%
O=C(Nc1ccc2c(c1)OCO2)c1cc(C2CCCCN2C(=O)c2ccc3ccccc3c2)on1 (configuration not stated),-5%,i,4%,/,i,/
COc1cc(NC(=O)c2cccs2)c(OC)cc1NC(=O)CCC(=O)Nc1ccc(C)cc1,-2%,?,-12%,?,i,21µM*
COc1ccc(C(N)c2csc(Nc3ccc(C(F)(F)F)cn3)n2)cc1 (configuration not stated),?,i,?,/,i,/
CCOc1ccc(-n2c(SCc3nc(-c4ccc(C)cc4)no3)nnc2-c2ccncc2)cc1,?,?,10µM*,28%,i,?
CCC1=NN(C(=O)CCc2ccccc2O)C(O)(C(F)(F)F)C1 (configuration not stated),21%,i,8%,-1%,i,-6%
CCOC(=O)C(C(C)=O)c1c(Br)c(O)c(O)c2c(C(=O)c3ccc(C)cc3)coc12 (configuration not stated),8.9µM*,21µM*,8.9µM*,?,i,?
COc1ccc(-c2ccc(-c3noc(C4CCCCC4)n3)c(OC)n2)cc1,-3%,16µM*,0%,-60%,i,15%
COc1cccc(CNC(=O)Cn2cccc2)c1,0%,i,-1%,-2%,i,1%
COc1ccc(CN(C)C2CCN(C)CC2)cc1OC,-1%,i,-2%,2%,i,7%
CCc1ccc(OCC(=O)NC(NC(=S)Nc2ccccc2C)C(Cl)(Cl)Cl)cc1 (configuration not stated),16µM*,?,?,8%,?,18µM*
Cc1cc(Nc2nc(Cl)c(Cl)cc2Cl)n(-c2ccccc2)n1,?,?,?,26%,12µM*,?
CC(C)(C)c1ccc(C(=O)NC(=S)NNC(=O)c2cccs2)cc1,?,?,?,69%,2.6µM*,?
Cc1ccc(C(=O)c2no[n+]([O-])c2C(=O)c2ccc(C)cc2)cc1,?,i,?,5.2µM*,i,7.3µM*
N#Cc1ccc(-c2ccc(OCC(=O)NCCc3ccccc3)cc2)cc1,3%,5.2µM*,1%,0%,i,6%
CCN1C(=O)c2cccc3c(S(=O)(=O)N4CCNCC4)ccc1c23,-11%,i,-7%,6.5µM*,i,?
O=C(NCCc1ccc(F)cc1)c1coc(=O)c(Br)c1,?,i,?,18%,?,4.1µM*
Cc1ccccc1[C@@]1(C)ON(c2ccccc2C(F)(F)F)C1=O,-2%,i,-1%,2%,?,?
Cc1ccc(-c2csc(Cc3nc(-c4ccc5c(c4)CCC(=O)N5)cs3)n2)cc1,?,?,-5%,3%,i,7%
COc1cc(OC)c(OC)cc1/C=N/Nc1nc2ccccc2[nH]1,3%,i,3%,-7%,i,?
C[C@@H](NC(=O)c1coc(=O)c(Br)c1)c1ccccc1,9.2µM*,?,8.2µM*,?,12µM*,?
COc1cccc(Nc2sc(C(=O)c3ccc(Cl)cc3)c(N)c2C(=O)NCCc2ccc(OC)c(OC)c2)c1,/,i,/,/,i,/
COC(=O)CC1COc2ccccc2N1S(=O)(=O)c1ccc(OC)cc1 (configuration not stated),?,?,10µM*,?,18µM*,15µM*
CC1CCCCN1C(=O)COC(=O)c1cccc(NS(=O)(=O)c2ccccc2)c1 (configuration not stated),-7%,i,-10%,-401%,i,27%
SMILES,HT1080NT lethal,KB-V1 cytotox,HT1080 IDH1KD tx,SW480 rerep,KB-3-1 cytotox,MCF10A rereplic
COc1ccccc1NC(=O)c1ccc(CN(c2cc(Cl)ccc2C)S(=O)(=O)c2ccccc2)cc1,-2%,i,-1%,-8%,i,-4%
O=C(CCn1c(=S)oc2ccccc21)NC1CCCCCC1,11%,i,20%,-12%,i,-3%
N#Cc1c(SCC(=O)O)nc(N2CCOCC2)c2c1CCCC2,2%,i,0%,-23%,i,-4%
CCOc1ccc(S(=O)(=O)Nc2cc3c(C(=O)OC)c(COC)oc3c3ccccc23)cc1,/,15µM*,/,/,3.7µM*,/
COc1cccc(NS(=O)(=O)c2ccc3c(c2)CCCN3C(C)=O)c1,-15%,21µM*,-8%,?,i,?
Cc1ccc(CNCC(O)(c2ccccc2)c2ccccc2)cc1,-6%,i,-11%,-12%,i,1%
Cc1ccc(NC(=O)CN2C(=O)NC3(CCCc4ccccc43)C2=O)c(Cl)c1 (configuration not stated),?,i,-9%,-1%,i,?
Cc1ccc2nsnc2c1NC(=O)COc1ccccc1F,17%,?,7%,-6%,i,3%
O=C(NN=Cc1ccc(O)cc1)C(=O)NN=Cc1ccc(O)cc1,-16%,i,-9%,-4%,i,-22%
C/C(O)=c1/c(=O)nc2cccc3c2=c1c1ccccc1c3=O,-16%,i,-15%,-5%[9.22 µM],i,13%
COc1ccc(-c2cc(C(=O)OCC(=O)c3c(N)n(C)c(=O)n(C)c3=O)c3ccccc3n2)cc1,20%,i,12%,-26%,i,9%
COc1ccc(C(=O)NC(C)c2ccccc2)cc1Br (configuration not stated),-1%,i,2%,18%,i,-11%
Cn1c(SCc2ccccc2F)nc2cccnc21,9%,18µM*,3%,-2%,i,-3%
CCn1c(COc2ccc(=O)n(-c3ccccc3)n2)nnc1SCc1ccccc1,3%,i,3%,-1%,i,6%
CCOC(=O)C1=C(C)NC(C)=C(C(=O)OCC)C1c1cccc([N+](=O)[O-])c1,-2%,?,-29%,/,i,/
O=C(Nc1cccnc1)c1cccc(NC(=O)c2ccco2)c1,5%,i,6%,-6%,i,?
CCOC(=O)CN1C(=O)S/C(=C/c2ccc(O)c([N+](=O)[O-])c2)C1=O,18µM*,?,-25%,0%,?,0%
Cc1ccccc1CN1C(=O)CSc2ccc(C(=O)N3CCOCC3)cc21,8%,i,6%,-1%,i,24%
